Data from PubChem BioAssay AID1259415 (National Center for Advancing Translational Sciences (NCATS), 2018).
Among all 410,000 compounds or so, about 18,000 (4.4%) were called active. Not shown: some 7% with an inconclusive outcome. The sample as a whole holds a higher share of actives than the screen did. Unmarked numbers belong to inactive results. Cut-off read from the data, not from the text of the source: active = activity change below about -60%; inconclusive = no clear call, values can overlap the other calls; inactive = above about -39%.

Experiment: qHTS Assay for inhibitors of the human cytomegalovirus (HCMV)
Conditions: HFF cells, HCMV-luciferase reporter, 72 h; at 57.5 µM; stronger effect = lower value
Procedure, shortened: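 Compounds were evaluated in HFFs infected with an HCMV luciferase reporter virus (MOI 1 PFU/cell). Luciferase in lysates collected 72 h post infection served as the replication measure.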
% is set by controls: 0 for no effect and ±100 for the full control effect.

| SMILES | activity change, negative = inhibition |
| --- | --- |
| Cn1c(SCC(=O)N2CCCc3ccccc32)nc2ccccc2c1=O | -79.6% (active) |
| O=C(COC(=O)c1cc([N+](=O)[O-])ccc1NCc1ccccc1)NC1CCCCC1 | -19.2% |
| Cc1ccc(CNC(=O)CSc2c(C)cnc3c2c(=O)n(C)c(=O)n3C)cc1 | -25% |
| O=C(CC1C(=O)NCCN1CC(c1ccccc1)c1ccccc1)NCCc1cn[nH]c1 (stereo not given) | -37.4% |
| O=C(NCc1ccco1)c1ccc([N+](=O)[O-])cc1Cl | -4.15% |
| COc1cc(OC)c(C(=O)NNC(=O)c2ccccc2-n2cccc2)cc1OC | -25.6% |
| COc1cccc(CNCc2c(C(=O)O)n(Cc3ccc(C)cc3)c3cc(C)ccc23)c1OC | 3.78% |
| CCOc1ccccc1CNC(=O)C1CCCN(S(=O)(=O)c2ccc3c(ccn3C)c2)C1 (stereo not given) | -5.75% |
| COc1ccc(NC(=O)CCN2CCN(CCO)CC2)cc1 | 0.59% |
| CCCc1cc(=O)n2[nH]c(NCc3ccc(CC)cc3)nc2n1 | -6.39% |
| Cc1ccsc1C1C(C#N)=C(N)OC2=C1C(=O)CC(C)C2 (stereo not given) | 68.7% |
| COc1ccc(-c2nc3scc(CCNS(=O)(=O)c4cc(F)ccc4OC)n3n2)cc1OC | 34.6% |
| O=C(NNC(=O)C(O)c1ccccc1)NC1CCCCC1 (stereo not given) | -11.7% |
| C[C@H](CO)N1C[C@H](C)[C@H](CN(C)CC2CC2)Oc2ccc(NC(=O)CCN3CCOCC3)cc2C1=O | -26.7% |
| CC1CCCCC1NC(=O)CCS(=O)(=O)c1ccc2c(c1)NC(=O)CO2 (stereo not given) | -22.8% |
| Cc1cccc(N2CCN(C(=O)c3cccc(S(=O)(=O)N4CCc5ccccc5C4)c3)CC2C)c1 (stereo not given) | -62.2% (active) |
| CC1CCCN(C(=O)Cn2c(=O)oc3ccccc32)C1 (stereo not given) | 12.6% |
| CN1CCN(Cc2ccc(OC(F)(F)F)cc2)CC1 | -3.19% |
| Cn1nnnc1SCC(=O)Nc1sccc1C(N)=O | 3.24% |
| C=C(C)CSc1nc(N)c2c3c(sc2n1)CCC3 | 31.9% |
| CC1(C(=O)OCC(=O)Nc2ncc(Cl)cc2Cl)CC1(Cl)Cl (stereo not given) | -27.2% |
| CCOc1ccc(CNC(=O)CCc2c(C)nn(-c3ccc(N4CCCCC4)nn3)c2C)cc1 | 17.5% |

| SMILES | activity change, negative = inhibition |
| --- | --- |
| CCOC(=O)c1cc(OC(=O)c2ccccc2Cl)n(-c2ccccc2)n1 | -20.3% |
| Cc1cccc(C2CC(=O)Oc3c2c(=O)n(C)c2ccccc32)c1 (stereo not given) | 18.7% |
| CC(Cc1ccccc1)NCCC(c1ccccc1)c1ccccc1 (stereo not given) | -91.4% (active) |
| Cc1ccccc1OS(=O)(=O)c1cccc([N+](=O)[O-])c1 | -19.5% |
| S=c1[nH]nc2c3c4c(sc3ncn12)CCCC4 | -26.7% |
| Cc1c(NC(=S)NC(=O)CCc2ccccc2)c(=O)n(-c2ccccc2)n1C | -11.5% |
| Cc1cccc(Cn2c(=O)n(CCC(=O)NCCc3ccc(Cl)cc3)c(=O)c3sccc32)c1 | -10.1% |
| COc1ccccc1-c1nnc(C2CCN(C(=O)c3ccc(Cl)cc3)CC2)o1 | -8.12% |
| Cc1n[nH]c(C)c1S(=O)(=O)N1CCCC(C(=O)NCC2COc3ccccc3O2)C1 (stereo not given) | -37.1% |
| Cc1cc(C)cc(NS(=O)(=O)c2cc3c(cc2C)NC(=O)CO3)c1 | -26.3% |
| COc1ccc(OCCn2cc(C(=O)C3CCCCC3)c3ccccc32)cc1 | -16.3% |
| CC(C)CC(=O)NCC(c1ccc2c(c1)OCO2)N1CCN(c2ccc(F)cc2)CC1 (stereo not given) | 1.29% |
| Cn1nnnc1SCCCNCc1ccc(Cl)cc1 | 5.82% |
| COc1cc(Cn2c3ccc(NC(=O)CC(C)c4ccccc4)cc3c(=O)n2C)ccc1F (stereo not given) | -10.4% |
| Cc1ccc(Cl)cc1NC(=O)NC1COc2ccccc2C1 (stereo not given) | -3.29% |
| Cc1[nH]c(C)c(S(=O)(=O)N2CCN(c3cccc(C(F)(F)F)c3)CC2)c1C(=O)N1CCCCC1 | -80.2% (active) |
| Cc1ccc(C)c(OCCC(=O)Nc2cccc(S(=O)(=O)N3CCCC3)c2)c1 | -23.7% |
| COc1ccc(OC)c(NC(=O)CSC2=Nc3ccccc3C3=NC(CC(=O)NCc4ccc(F)cc4)C(=O)N23)c1 (stereo not given) | -67.3% (active) |
| CCc1c(Nc2ccccc2C)nc(N)[nH]c1=O | 90.6% |
| CC(C)Sc1oc(-c2cccs2)nc1S(=O)(=O)c1ccc(Cl)cc1 | 0.0343% |
| CC[C@]1(O)CC2CN(CCc3c([nH]c4ccccc34)[C@@](C(=O)OC)(c3cc4c(cc3OC)N(C=O)[C@H]3[C@@](O)(C(=O)OC)[C@H](OC(C)=O)[C@]5(CC)C=CCN6CC[C@]43[C@@H]65)C2)C1 (stereo not given in full) | -100% (active) |
| COc1ccc(Cl)cc1NC(=O)CCS(=O)(=O)c1ccc(Br)cc1 | -65.8% (active) |

| SMILES | activity change, negative = inhibition |
| --- | --- |
| Cc1ccc(NC(=O)N[C@H]2CC[C@@]34CCCN3C(=O)CCC[C@H]4C2Cc2ccccc2)cc1 (stereo not given in full) | 26.8% |
| Cc1ccc(S(=O)(=O)c2nc(-c3ccco3)oc2SCC(=O)Nc2ccc(F)cc2)cc1 | 1.94% |
| Cc1ccc(-c2noc(-c3nnn(-c4cccc(C(F)(F)F)c4)c3N)n2)cc1 | 15.9% |
| COc1ccc(S(=O)(=O)NCC(c2ccc(N(C)C)cc2)N2CCc3ccccc32)cc1OC (stereo not given) | 34.1% |
| COc1cccc(C(=O)Nc2ccc3oc(-c4ccc5ccccc5c4)nc3c2)c1 | 12.9% |
| CCc1nc(C)cn1S(=O)(=O)c1cc(OC)c(C)cc1C | -33.9% |
| Cc1cccc(NC(=O)N2CCC(CN3CCc4ccccc4C3)CC2)c1C | 7.59% |
| CC(=O)NC(c1cccs1)c1cc(Br)c2cccnc2c1O (stereo not given) | -100% (active) |
| CC(NC(=O)c1ccccc1F)c1cccc2ccccc12 (stereo not given) | -5.98% |
| O=C(CSc1nc2c(c(=O)[nH]1)CN(Cc1ccc(F)cc1)CC2)Nc1ccccc1Cl | -10.3% |
| Cc1ccc(C)c(Cn2c(=O)n(CCC(=O)NCc3ccc4c(c3)OCO4)c(=O)c3sccc32)c1 | -25.1% |
| O=C(N/N=C/c1ccc([N+](=O)[O-])o1)c1cn(-c2ccccc2)nc1-c1ccc(F)cc1 | -65.8% (active) |
| O=C(Nc1ccc(S(=O)(=O)N2CCOCC2)cc1)C1CCN(S(=O)(=O)c2ccc(Cl)cc2)CC1 | -78.5% (active) |
| COc1cccc(NC(=O)c2ccccc2N(Cc2ccccc2)S(C)(=O)=O)c1 | -6.12% |
| O=S(=O)(NCC1CN(S(=O)(=O)c2ccc3c(c2)OCCO3)C1)c1c(F)cccc1F | -3.7% |
| Cc1cc(C(=O)CSc2nc(N)cc(=O)[nH]2)c(C)n1-c1cccc(F)c1 | -80.8% (active) |
| Cn1c(=O)cc(OCC(=O)N2CCN(c3ccccc3)CC2)c2ccccc21 | 0.385% |
| COc1ccc(S(=O)(=O)N2CCN(CC(=O)N3CCOCC3)CC2)cc1OC | 4.11% |
| NNc1cccc(C=Cc2ccccc2)cc1=O | 34% |
| Cc1cc2cc3n(c2nn1)N=C(Cl)CC3 | -74.2% (active) |
| C/C(=N/NC(=O)CC(=O)N/N=C(\C)c1ccc([N+](=O)[O-])cc1)c1ccc([N+](=O)[O-])cc1 | -9.56% |
| COc1cc(C(=O)Nc2ccc(OCc3cc(=O)n4cc(C)sc4n3)cc2)cc(OC)c1OC | 13.1% |

| SMILES | activity change, negative = inhibition |
| --- | --- |
| Cc1[nH]c2ccccc2c1C(c1ccccc1)c1cccs1 (stereo not given) | -20.6% |
| COCCNC(=O)c1cccc(-c2nc3c(NC4CCCCC4)nccc3[nH]2)c1 | -4.46% |
| CCC(C)(C)c1ccc(Oc2ccc(NC(=O)COC(=O)C3=COCCO3)cc2)cc1 | -70.9% (active) |
| COc1ccc(CNC(=O)CSc2n[nH]c(-c3ccc(F)cc3)n2)cc1 | 19.4% |
| CC(=O)Nc1ccc(C(=O)OCC(=O)Nc2ccc([N+](=O)[O-])cc2C(F)(F)F)cc1 | -34.7% |
| CC(CCc1ccccc1)NCC(O)c1cccc([N+](=O)[O-])c1 (stereo not given) | -22% |
| Cc1nc2c(-c3ccc(F)cc3)c(C)nn2c(C)c1CCC(=O)NCc1ccco1 | -13.3% |
| Cc1ccccc1Nc1c([N+](=O)[O-])ccc2nonc12 | -2.44% |
| CCSc1nsc(NC(=O)Nc2cccc(C(C)=O)c2)n1 | -74.9% (active) |
| CCn1c(Cc2cccs2)nnc1SCC(=O)c1ccc(C)cc1 | 47.4% |
| C[C@@H]1Cn2cnc(C(=O)Nc3ccc(CNC(=O)OC(C)(C)C)cc3)c2C(=O)N1 | -101% (active) |
| COCCN1C2=C(COC(C)(C)C2)C(=S)NC1c1ccccc1 (stereo not given) | 5.54% |
| CCOC(=O)c1c(NC(=O)CSc2cn(CCNC(=O)c3cccc(C(F)(F)F)c3)c3ccccc23)sc2c1CCC2 | -7.22% |
| Cc1cccc(C(CC(=O)NCC2(c3ccccc3)CCCC2)c2ccccc2)c1O (stereo not given) | -38.6% |
| Cc1ccc(S(=O)(=O)N(CC(=O)Nc2ccc(Cl)cc2Cl)c2ccccc2C)cc1 | -21.6% |
| O=[N+]([O-])c1cccc(/C([O-])=C(/C(=S)Nc2ccccc2F)[n+]2ccccc2)c1 | 18% |
| COc1ccc(CCNC(=O)c2cnc3sc(N4CCCCCC4)nn3c2=O)cc1OC | 0.444% |
| O=C(CSc1nnc(CNC(=O)c2ccccc2)n1-c1ccc(F)cc1)Nc1ccccc1F | -5.45% |
| CCCc1nc(SCC(=O)N2CCCC2)c2c(=O)n(C)c(=O)n(C)c2n1 | -70.5% (active) |
